The results in this text go back to PubChem BioAssay (EPA / NIEHS).

Activity calls are given as the source filed them. Rule for the calls: active = hit-call score of the fitted dose curve at least 0.9, where 1 is the maximum; inactive = score below 0.9.

A short description of the experiment: ATG_M_06_CIS: Attagene CIS-FACTORIAL HepG2 Assay for M06 Transcription Factor (Internal Marker) (AID 2282950). The following applies: HepG2 Attagene CIS-FACTORIAL M06 internal marker reporter; actives raise or lower the signal. As for the experimental part:
ATG_CIS is a cell-based, multiplexed-readout assay that uses HepG2, a human liver cell line, with measurements taken at 24 hours after chemical dosing in a 24-well plate.ATG_M_06_CIS is one of 52 assay component(s) measured or calculated from the ATG_CIS assay. It is designed to make measurements of mRNA induction, a form of inducible reporter, as detected with fluorescence intensity signals by Reverse transcription polymerase chain reaction (RT-PCR) and Capillary electrophoresis technology.Data from the assay component ATG_M_06_CIS was analyzed into 1 assay endpoint. This assay endpoint, ATG_M_06_CIS, was analyzed with bidirectional fitting relative to DMSO as the negative control and baseline of activity. Using a type of inducible reporter, measures of mRNA for gain or loss-of-signal activity can be used to understand the background control at the transcription factor-level as they relate to the gene . Furthermore, this assay endpoint can be referred to as a secondary readout, because this assay has produced multiple assay endpoints where this one serves a background control function. To generalize the intended target to other relatable targets, this assay endpoint is annotated to the background measurement intended target family, where the subfamily is internal marker.
Human liver HepG2 cells are transiently transfected with multiple reporter transcription units (MRTUs) in 6-well plates using FuGene 6 reagent (Roche; 3 ml FuGene/1 mg DNA). The MRTU constructs are regulated by a cis-regulating element (promoter). […] A major difference between the CIS and TRANS system is that in CIS activities of endogenous TFs are measured, whereas the TRANS assay evaluates changes in activities of exogenous, chimeric NR-Gal4 proteins. […] At the end of 24 hour incubation, total RNA was isolated using TriZol reagent (Invitrogen). The isolated RNA is then reverse-transcribed using oligo(dT) primer and Mo-MLV reverse transcriptase (Invitrogen) with DNAse I (Ambion) treatment for 30 min. The one-tenth of the produced cDNA was amplified by PCR using Taq DNA polymerase (Invitrogen) and two reporter sequence-specific primers. The PCR products were fluorescently labeled by primer extension with 6-arboxyfluorescein (6-FAM) 5'-labeled reporter sequence-specific primer (2 min at 95 C, 20 s at 68 C and 10 min at 72 C) and these products were digested with 5U of HpaI (New England Biolabs) for 2h at 37 C. The fragments were purified using Qiaquick PCR columns (Qiagen), analyzed on an ABI 3130xL genetic analyzer (Applied Biosystems) with peak positions identified by using a set of X-rhodamine (ROX)-labeled MapMarker1000 molecular weight standards (BioVentures). The raw capillary electrophoresis data was processed using Attagraph software (Attagene).
Regarding `CCCCCCCCCCCC(=O)OCC`, the outcome was inactive. The result for `CC(C)CC(=O)OCc1ccccc1` reads “inactive”; that for `CCOC(=O)OC(=O)OCC`, “inactive”. With `NNS(=O)(=O)c1ccc(Oc2ccc(S(=O)(=O)NN)cc2)cc1`, the molecule was called inactive. To `CC(=O)/C=C/C1C(C)=CCCC1(C)C` (stereo not given) belongs “inactive”.

`CO[Si](CCCS)(OC)OC`: the molecule was classed as inactive. The result for `C=CC(=O)NCOCCCC` reads “inactive”; that for `Cc1ccc2c(c1)CCCN2`, “inactive”. The result for `CC(C)(c1ccccc1)c1ccc(Nc2ccc(C(C)(C)c3ccccc3)cc2)cc1` reads “inactive”; that for `CCCCCCCCCCCCc1ccc(O)cc1`, “inactive”; that for `CC(C)=CCl`, “inactive”.

Turning to `C=C(C)OC(C)=O`, the result was inactive. To `O=C(Oc1ccccc1)c1ccccc1C(=O)Oc1ccccc1` belongs “inactive”; to `Cc1ccc([N+](=O)[O-])cc1N`, “inactive”; to `CC(C)c1cccc(C(C)C)c1N`, “inactive”. To `COc1nccnc1CC(C)C` belongs “inactive”; to `CCCCCC(=O)OCC`, “inactive”. The result for `CC1C(C)(C)C2=C(C(=O)CCC2)C1(C)C` (stereo not given) reads “inactive”; that for `CC1(C)CCC[C@]2(C)[C@H]3CC(=O)O[C@]3(C)CC[C@@H]12`, “inactive”. Consider `CC(=O)OC(C)c1ccccc1` (stereo not given), for which the result was inactive. To `Nc1cccc(N)n1` belongs “inactive”; to `C=C1C[C@H]2[C@@H]3C=C(C)C4=CC(=O)CC[C@]4(C)[C@H]3CC[C@]2(C)[C@@]1(OC(C)=O)C(C)=O`, “inactive”; to `CCC1(C)C(=O)N(Cl)C(=O)N1Cl` (stereo not given), “inactive”. To `CCOC(=O)c1ccccc1C` belongs “inactive”; to `COC(=O)C=Cc1ccccc1`, “inactive”. The result for `Cc1cccc(C(C)(C)C)c1O` reads “inactive”. As for `Cc1cc(C)c(C=O)c(C)c1`, the result was inactive. The result for `CC(=O)CCC=C(C)C` reads “inactive”; that for `CC(=O)OCCc1ccccc1`, “inactive”. To `CC=C(C)C=CC=C(C)C` belongs “inactive”; to `CCCCCCCCCCCCCc1ccccc1`, “inactive”; to `CC1(C)[C@@H]2CC[C@@]1(C)C(=O)C2`, “inactive”.

For `CC(CC=O)CC(C)(C)C` (stereo not given), the molecule was classed as inactive. To `Cc1c[nH]c(=O)[nH]c1=O` belongs “inactive”; to `Cc1c(O)cccc1O`, “inactive”. With `Nc1ccnc(=O)[nH]1`, the outcome was inactive. The result for `CO[Si](C)(C)OC` reads “inactive”.

Regarding `C=CCNCC=C`, the outcome was inactive. To `CC(C)CCOCc1ccccc1` belongs “inactive”. To `Nc1ccc(C(=O)OCCCOC(=O)c2ccc(N)cc2)cc1` belongs “inactive”.
